# Data as given in PubChem BioAssay (Tox21).
# Inconclusive results are not listed. A number with no mark means an inactive call. The source made the active and inactive calls. Unless noted, calls follow the shape of the dose curve; as a rule, active = well fitted cell-killing curve with a large enough effect in the repeat runs; inconclusive = weak or mixed curves; inactive = no such curve, though single readings can be large or run the other way.
# System: not listed separately
# Assay: qHTS assay to identify small molecule agonists of the peroxisome proliferator-activated receptor delta (PPARd) signaling pathway - cell viability counter screen (AID 743211); also: nearly all actives have a fitted effect of over 55% in size
# Conditions: PPARd-bla HEK293H viability, CellTiter-Glo luminescence, 17 h; series mostly up to 62.6 µM; activity change, negative = cytotoxicity: at the top concentration
# In short: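 PPARd-bla HEK293H cells (3000/well) were pre-incubated 5 h at 37 C, then exposed to compound for 17 h at 37 C. After 2 h with LiveBLAzer substrate, CellTiter-Glo was added to the same wells; luminescence read after 30 min at room temperature.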
# % is scaled to controls: 0 for no effect and ±100 for the full control effect.
Structure (SMILES),outcome,"activity change, negative = cytotoxicity"
COC(=O)c1ccccc1C(=O)OC,inactive,
O=c1n(Cl)c(=O)n(Cl)c(=O)n1Cl,inactive,
Oc1ccccc1Cl,inactive,
O=C1CCCN1,inactive,
Clc1ccc(Cl)cc1,inactive,
O=c1[nH]c(=O)[nH]c(=O)[nH]1,,8.78%
CNC(=O)Oc1ccccc1OC(C)C,inactive,
CC(=O)C=C(C)C,inactive,
CCOC(=O)c1ccccc1C(=O)OCC,inactive,
C1CC2OC2CC1C1CO1 (stereo not drawn),inactive,
COC(=O)NC(=S)Nc1ccccc1NC(=S)NC(=O)OC,inactive,
COC(=O)c1ccccc1N,inactive,
Cc1ccc(N)cc1N,inactive,
[O-][Cl+2]([O-])O,inactive,
O=[N+]([O-])c1ccccc1,inactive,
O=NN1CCCC1,inactive,
O=NN1CCCCCCC1,,-3.01%
CN(C)CCO,inactive,

Structure (SMILES),outcome,"activity change, negative = cytotoxicity"
CCC[CH2][Sn]([Cl])([Cl])[Cl],inactive,
C#CCN(C)[C@H](C)Cc1ccccc1,inactive,
CC(C)NC(=O)N1CC(=O)N(c2cc(Cl)cc(Cl)c2)C1=O,inactive,
c1ccc(-c2ccccc2)cc1,inactive,
Cc1cc(Cl)ccc1O,inactive,
CCC[N+](=O)[O-],inactive,
Cc1ccc([N+](=O)[O-])cc1C,,9.23%
C=CC(N)=O,inactive,
C=CCO,inactive,
CC1OC(C)OC(C)O1 (stereo not drawn),inactive,
C[C@]12CC[C@H]3[C@@H](CC[C@@]45O[C@@H]4C(O)=C(C#N)C[C@]35C)[C@@H]1CC[C@@H]2O,inactive,
O=S(=O)(c1ccc(Cl)cc1)c1cc(Cl)c(Cl)cc1Cl,inactive,
Nc1ccc(Br)cc1,,-7.92%
COc1ccc2c3c1O[C@H]1[C@@H](O)C=C[C@H]4[C@@H](C2)N(C)CC[C@@]341,,-17.8% [at 81.1 µM]
O=[N+]([O-])c1ccc(Oc2ccc(Cl)cc2Cl)cc1,inactive,
CC(C)(C)OOC(C)(C)C,inactive,
Cc1ccccc1O,inactive,
c1ccc(OP(Oc2ccccc2)Oc2ccccc2)cc1,inactive,

# Target: Peroxisome proliferator-activated receptor delta (Homo sapiens) (UniProt Q03181)
# Sequence (Q03181 whole entry, looked up): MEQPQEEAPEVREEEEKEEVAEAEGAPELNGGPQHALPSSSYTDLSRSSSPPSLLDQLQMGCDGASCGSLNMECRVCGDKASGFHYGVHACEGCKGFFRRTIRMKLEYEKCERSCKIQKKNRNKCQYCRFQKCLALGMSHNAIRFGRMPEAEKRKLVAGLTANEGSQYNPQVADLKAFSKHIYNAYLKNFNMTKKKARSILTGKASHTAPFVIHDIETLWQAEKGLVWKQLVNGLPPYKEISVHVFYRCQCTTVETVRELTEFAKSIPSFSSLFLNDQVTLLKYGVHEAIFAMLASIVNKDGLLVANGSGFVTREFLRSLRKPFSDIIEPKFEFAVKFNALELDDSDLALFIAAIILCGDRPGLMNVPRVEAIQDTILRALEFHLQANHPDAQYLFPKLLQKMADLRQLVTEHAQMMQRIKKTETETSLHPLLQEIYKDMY
# Assay: qHTS assay to identify small molecule agonists of the peroxisome proliferator-activated receptor delta (PPARd) signaling pathway (AID 743212; calls by dose curve;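 also: HEK293H cells with PPARd UAS beta-lactamase reporter GeneBLAzer system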)
# Conditions: HEK293H PPARd-UAS-bla, beta-lactamase FRET ratio, 17 h; series mostly up to 62.6 µM; activation: at the top concentration
# In short: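 Steps: seed PPARd-bla HEK293H cells; incubate 5 h, 37 C, 5% CO2; add compounds in DMSO; incubate, 37 C; add LiveBLAzer B/G FRET substrate; hold 2 h at room temperature; measure fluorescence.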
Structure (SMILES),outcome,activation
O=c1n(Cl)c(=O)n(Cl)c(=O)n1Cl,inactive,
Oc1ccccc1Cl,inactive,
O=C1CCCN1,inactive,
Clc1ccc(Cl)cc1,inactive,
O=c1[nH]c(=O)[nH]c(=O)[nH]1,inactive,
CNC(=O)Oc1ccccc1OC(C)C,inactive,
CCOC(=O)c1ccccc1C(=O)OCC,inactive,
C1CC2OC2CC1C1CO1 (stereo not drawn),inactive,
COC(=O)NC(=S)Nc1ccccc1NC(=S)NC(=O)OC,inactive,
COC(=O)c1ccccc1N,inactive,
Cc1ccc(N)cc1N,inactive,
O=[N+]([O-])c1ccccc1,inactive,
O=NN1CCCC1,inactive,
CN(C)CCO,inactive,
CCC[CH2][Sn]([Cl])([Cl])[Cl],inactive,
C#CCN(C)[C@H](C)Cc1ccccc1,inactive,

Structure (SMILES),outcome,activation
CC(C)NC(=O)N1CC(=O)N(c2cc(Cl)cc(Cl)c2)C1=O,,-14.1%
c1ccc(-c2ccccc2)cc1,,0.556%
Cc1cc(Cl)ccc1O,inactive,
CCC[N+](=O)[O-],inactive,
Cc1ccc([N+](=O)[O-])cc1C,inactive,
C=CC(N)=O,inactive,
C=CCO,inactive,
CC1OC(C)OC(C)O1 (stereo not drawn),inactive,
C[C@]12CC[C@H]3[C@@H](CC[C@@]45O[C@@H]4C(O)=C(C#N)C[C@]35C)[C@@H]1CC[C@@H]2O,,-11.1%
O=S(=O)(c1ccc(Cl)cc1)c1cc(Cl)c(Cl)cc1Cl,,-4.44%
Nc1ccc(Br)cc1,inactive,
COc1ccc2c3c1O[C@H]1[C@@H](O)C=C[C@H]4[C@@H](C2)N(C)CC[C@@]341,,0.798% [at 81.1 µM]
O=[N+]([O-])c1ccc(Oc2ccc(Cl)cc2Cl)cc1,inactive,
CC(C)(C)OOC(C)(C)C,inactive,
Cc1ccccc1O,inactive,

# System: not listed separately
# Assay: qHTS assay to identify small molecule antagonists of the peroxisome proliferator-activated receptor delta (PPARd) signaling pathway - cell viability counter screen (AID 743213); also: nearly all actives have a fitted effect of over 50% in size
# Conditions: PPARd-bla HEK293H viability, CellTiter-Glo luminescence, 17 h; series mostly up to 62 µM; viability change, negative = cytotoxic: at the top concentration
# In short: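 Viability counter-screen, qHTS format: PPARd-bla HEK293H, L165041 300 nM final, 17 h compound exposure at 37 C, CellTiter-Glo luminescence after 30 min RT.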
Structure (SMILES),outcome,"viability change, negative = cytotoxic"
COC(=O)c1ccccc1C(=O)OC,inactive,
O=c1n(Cl)c(=O)n(Cl)c(=O)n1Cl,inactive,
Oc1ccccc1Cl,inactive,
O=C1CCCN1,inactive,
Clc1ccc(Cl)cc1,inactive,
O=c1[nH]c(=O)[nH]c(=O)[nH]1,inactive,
CNC(=O)Oc1ccccc1OC(C)C,,7.24%
CC(=O)C=C(C)C,inactive,
CCOC(=O)c1ccccc1C(=O)OCC,inactive,
C1CC2OC2CC1C1CO1 (stereo not drawn),inactive,
COC(=O)NC(=S)Nc1ccccc1NC(=S)NC(=O)OC,,-15.7%
COC(=O)c1ccccc1N,,-4.03%
Cc1ccc(N)cc1N,inactive,
[O-][Cl+2]([O-])O,inactive,
O=[N+]([O-])c1ccccc1,inactive,
O=NN1CCCC1,,-7.81%
O=NN1CCCCCCC1,inactive,
CN(C)CCO,inactive,

Structure (SMILES),outcome,"viability change, negative = cytotoxic"
CCC[CH2][Sn]([Cl])([Cl])[Cl],inactive,
C#CCN(C)[C@H](C)Cc1ccccc1,inactive,
CC(C)NC(=O)N1CC(=O)N(c2cc(Cl)cc(Cl)c2)C1=O,inactive,
c1ccc(-c2ccccc2)cc1,inactive,
Cc1cc(Cl)ccc1O,inactive,
CCC[N+](=O)[O-],inactive,
Cc1ccc([N+](=O)[O-])cc1C,inactive,
C=CC(N)=O,inactive,
C=CCO,,-23.5%
CC1OC(C)OC(C)O1 (stereo not drawn),inactive,
C[C@]12CC[C@H]3[C@@H](CC[C@@]45O[C@@H]4C(O)=C(C#N)C[C@]35C)[C@@H]1CC[C@@H]2O,,-2.91%
O=S(=O)(c1ccc(Cl)cc1)c1cc(Cl)c(Cl)cc1Cl,inactive,
Nc1ccc(Br)cc1,inactive,
COc1ccc2c3c1O[C@H]1[C@@H](O)C=C[C@H]4[C@@H](C2)N(C)CC[C@@]341,inactive,
O=[N+]([O-])c1ccc(Oc2ccc(Cl)cc2Cl)cc1,inactive,
CC(C)(C)OOC(C)(C)C,inactive,
Cc1ccccc1O,,0.244%
c1ccc(OP(Oc2ccccc2)Oc2ccccc2)cc1,inactive,
